Compound activity deposited in PubChem BioAssay by National Center for Advancing Translational Sciences (NCATS).
Compounds with a hit are over-represented: about 3% of the library has one in this group of screens.
KDM4E inh = inhibitors of human JMJD2E histone demethylase. hit rate 1.6% among 230,000. AID 2147. JMJD2E catalytic domain, FDH-coupled NADH fluorescence (FDH is formaldehyde dehydrogenase). B2RXH2. Potency, µM (top dose mostly 57.1 µM), for inactives: at the highest dose activity change, negative = inhibition, usual class: inhibitors; active = well fitted inhibition curve with a large enough effect, not every such curve was filed as active; inconclusive = small, poorly fitted or top-dose-only effect, or another doubt; inactive = no such curve, though single readings can be large or run the other way;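 also: potency is read from the fitted curve at half-maximal effect; 0% = wells with enzyme and -100% = buffer wells without enzyme; nearly all actives have a fitted effect of over 50% in size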
Target sequence (B2RXH2 1-337 limits assumed): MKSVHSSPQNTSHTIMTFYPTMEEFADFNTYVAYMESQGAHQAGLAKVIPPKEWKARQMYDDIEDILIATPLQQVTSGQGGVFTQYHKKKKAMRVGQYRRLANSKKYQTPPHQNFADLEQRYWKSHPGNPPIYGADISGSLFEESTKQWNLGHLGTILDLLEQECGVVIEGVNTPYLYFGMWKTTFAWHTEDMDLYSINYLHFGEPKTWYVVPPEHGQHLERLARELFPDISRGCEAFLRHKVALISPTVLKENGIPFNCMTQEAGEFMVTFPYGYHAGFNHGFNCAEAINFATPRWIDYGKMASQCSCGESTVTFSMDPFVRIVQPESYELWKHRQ
Tau ThT inhib = tau fibrillization inhibition (ThT binding); Potency, µM (top dose mostly 57.4 µM), for the others: at the highest dose activity, negative = inhibition, hits mostly inhibitors; recombinant tau K18 P301L, heparin-induced fibrillization, ThT fluorescence; P10636; AID 1460; hit rate 2.1% among 270,000; also: potency is read from the fitted curve at half-maximal effect; nearly all actives have a fitted effect of over 55% in size
Target sequence (P10636 561-689 P618L limits assumed): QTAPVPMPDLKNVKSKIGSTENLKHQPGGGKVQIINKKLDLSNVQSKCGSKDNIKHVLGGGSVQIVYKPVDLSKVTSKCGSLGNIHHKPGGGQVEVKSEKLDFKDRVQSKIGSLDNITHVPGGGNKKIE
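Fibril formation assay: tau K18 P301L at 15 uM with trace Alexa 594 label, heparin inducer 20 uM, pH 7 sodium acetate buffer, 37 C for 6 hr; endpoint ThT signal.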
FBPA coupling cs = counter-screen for Giardia aldolase inhibitors: coupling enzyme system; coupling enzyme system counterscreen, AmpLite Red fluorescence; activity change, negative = inhibition, % at 58.2 µM, hits read low; hit rate 0.67% among 290,000; AID 2472; in the data active = activity change below about -30%
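Fluorescence at 525 nm excitation and 598 nm emission measured inhibition of the coupled detection system without aldolase. Compounds (at 57.5 uM final) were preincubated 10 min at room temperature with coupling enzyme reagent before a 20 min substrate/AmpLite Red step.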
Tau fluor counter = counter-screen for tau fibril formation inhibitors; tau K18 P301L Alexa594 fluorescence, heparin fibrillization; AID 1463; hit rate 0.93% among 280,000; Potency, µM (doses to about 57.7 µM), for inactives: at the highest dose activity change, negative = decrease; also: potency is read from the fitted curve at half-maximal effect; nearly all actives have a fitted effect of over 55% in size
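Human tau K18 P301L (15 uM unlabeled, 0.24 uM Alexa 594-labeled) in 100 mM sodium acetate pH 7 with 20 uM heparin, 6 hr at 37 C. ThT 30 uM added, 1 hr ambient; Alexa 594 FP and total fluorescence read at 555/632 nm.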
Tau FP inhib = blocks human tau fibril formation measured by polarization; K18 P301L tau heparin fibrillization, Alexa594 FP, 6 h; hit rate 0.39% among 280,000; AID 1468; P10636; Potency, µM (series often up to 57.7 µM), for inactives: at the highest dose activity, negative = inhibition, most hits filed as inhibitors; also: potency is read from the fitted curve at half-maximal effect; nearly all actives have a fitted effect of over 55% in size
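Human K18 P301L fragment (15 uM unlabeled plus 0.24 uM Alexa 594-labeled) in 100 mM sodium acetate pH 7 with compound, aggregation induced by 20 uM heparin for 6 hr at 37 C. ThT (30 uM) added for 1 hr, then Alexa 594 FP read.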
* hit, by the source's call; ? = inconclusive; / = not tested or not shown; ! = not confirmed by another sample; [ ] = dose if it differs, or a comment. Unless noted, calls follow the shape of the dose curve; as a rule, active = well fitted curve in the direction sought with a large enough effect; inconclusive = small, poorly fitted or top-dose-only effect, or another doubt; inactive = no such curve, though single readings can be large; an effect the other way counts as inactive or inconclusive. Unless noted, % is scaled to controls: 0 for no effect and ±100 for the full control effect.

SMILES | KDM4E inh | Tau ThT inhib | FBPA coupling cs | Tau fluor counter | Tau FP inhib
COc1ccc(NS(=O)(=O)c2ccc3[nH]c(=O)ccc3c2)cc1OC | / | ? | / | 8.91µM*[quencher] | -17.8%
CCOc1ccccc1C(=O)Nc1c(C(=O)Nc2ccc(F)cc2)oc2ccccc12 | / | 4.9% | / | -27.5% | ?
CCn1c(CNc2ccc(C)cc2)nnc1SCC(=O)NCc1ccccc1 | -8.4% | -5.0% | 0.1 | -4.6% | 4.9%
CCOc1ccccc1NS(=O)(=O)c1ccc2[nH]c3c(c2c1)CCCCC3 | / | 4.0% | / | ? | -8.1%
COc1cc(C(=O)O[C@@H]2CC3CC[C@]2(C)C3(C)C)ccc1O | / | / | -2.4 | / | /
CCOc1ccc(C(=O)NCCc2csc(-c3ccc(C(F)(F)F)cc3)n2)cc1OCC | / | -4.2% | / | -11.2% | -1.4%
C=CCN1c2ccccc2[C@]23C[C@@H](C(=O)OC)N(S(=O)(=O)c4ccc(C)cc4)C2=NC(C(=O)OC)=C(C(=O)OC)[C@H]13 | -3.2%[11.4 µM] | 4.5%[11.5 µM] | -4.8 | 6.0%[11.6 µM] | 11.9%[11.6 µM]
O=S(=O)(Nc1ccc(Br)cc1F)c1ccc2nc(-c3ccccc3)[nH]c2c1 | / | ? | / | -14.5% | 14.1µM*
CCCCC1=CC2=CC(=O)C(C)(OC(=O)CC)C(=O)C2=CN1C(CO)CO (configuration not stated) | ? | 0.7%[11.5 µM] | -42.3*! | -0.9%[11.6 µM] | -0.7%[11.6 µM]
Cc1ccc(NC(=O)C2CCN(c3nc4ccccc4[nH]3)CC2)c(C)c1 | / | -8.0% | / | -0.5% | 8.5%
COc1ccc(N2CCN(c3ccc(NC(=O)/C=C\C(=O)O)cc3)CC2)cc1 | / | / | 0.2 | / | /
Cc1ccc(C)c(Cn2c(SCC(=O)N(C)Cc3ccccc3)nc3ccccc32)c1 | / | -6.3% | / | 12.0% | 12.7%
O=C(O)CCCCCN1C(=O)/C(=C\c2ccc(-c3ccc(Cl)cc3)o2)SC1=S | 4.5% | / | -15.5 | -10.6% | 8.2%
O=S(=O)(Nc1ccc2nc(-c3ccc(Br)o3)[nH]c2c1)c1ccccc1 | -7.7% | -16.6% | -14.2 | -27.4% | -0.9%
CCOC(=O)CNS(=O)(=O)c1ccc(F)cc1Br | / | / | 2.7 | / | /
Cn1c(COc2ccccc2)nnc1SCCSc1nnc(COc2ccccc2)n1C | -0.3% | -13.7% | 2.2 | 2.0% | -5.0%
CC(CC1C(C#N)=C(N)SC(N)=C1C#N)c1ccccc1 (configuration not stated) | 22.4µM* | ? | -1.0 | -14.7% | -10.5%
CCN(CC)c1ccc(NC2=C(Cl)C(=O)c3ccccc3C2=O)cc1 | 7.08µM* | 2.82µM* | -38.4* | 2.24µM*[quencher] | 5.01µM*
COCCN=c1scc(-c2ccc3c(c2)NC(=O)CO3)n1/N=C(\C)c1ccc(O)cc1 | -23.6% | 14.1µM* | 2.5 | 14.1µM*[quencher] | ?
Nc1ccc2oc(CCc3ccccc3)nc2c1 | ? | ? | -34.7* | -12.9% | 2.6%
CC(=C\c1ccccc1)/C=C1/SC(=S)N(CCC(=O)O)C1=O | / | / | 8.7 | / | /
N#Cc1nc(-c2ccccc2)oc1N1CCC(C(N)=O)CC1 | / | / | 3.5 | / | /
Cc1nn(-c2ccccn2)c(N)c1N=O | -2.2% | ? | 0.1 | -20.0% | 0.5%
CN(C)c1ccc(-c2nc(N3CCNCC3)c3ccccc3n2)cc1 | ? | 14.1µM* | -9.5 | ? | 1.1%
COc1cc([N+](=O)[O-])c2ncsc2c1 | 3.0% | 8.9% | -2.9 | 13.7% | 5.7%
SMILES | KDM4E inh | Tau ThT inhib | FBPA coupling cs | Tau fluor counter | Tau FP inhib
Cc1cccc(C2C3=C(Nc4[nH]n(-c5ccccc5)c(=O)c42)c2ccccc2C3=O)c1 (configuration not stated) | 2.7% | 15.8µM* | 2.3 | ? | -3.4%
Nc1ncnc2c1ncn2[C@@H]1O[C@H](CO)[C@H](O)[C@H]1O | 8.9% | ? | / | -29.3% | ?
COc1cc(OC)c2c(-c3cccc(-c4ccc(CO)cc4)c3)cc(=O)oc2c1 | / | -25.0%[81.4 µM] | 0.9 | ? | -8.2%[81.3 µM]
CCNC1=C(Cl)C(=O)c2ccccc2C1=O | -8.6% | 17.8µM* | -33.0* | ? | -3.7%
C=CCN(CC=C)C(=S)Nc1ccc2nsnc2c1 | ? | ? | -54.1* | -15.9% | ?
CCCCCCCCCCCCCCCCCC(=O)OCC(C)O (configuration not stated) | / | 14.1µM* | 1.4 | ? | ?
CCN(Cc1ccccc1)S(=O)(=O)c1ccc2[nH]c3c(c2c1)CCCCC3 | / | 0.5% | / | 7.94µM*[quencher] | 2.3%
CCC(C)NC(=O)CN1C(=O)c2cccc3cccc1c23 (configuration not stated) | / | / | 0.7 | / | /
COc1cc(OC)c(N(C)C(=O)Cn2ncc3c([nH]c4ccccc43)c2=O)cc1Cl | / | -15.6% | / | -18.1% | -6.6%
C=CCn1c(CNc2ccc(C)cc2)nnc1SCC(=O)N/N=C/c1ccc(O)cc1O | 15.8µM* | ? | 0.2 | ? | ?
CCCc1cc(-c2[nH]ncc2-c2ccc3c(c2)OCCCO3)c(O)cc1OC | ? | ? | -12.9 | 10µM*[quencher] | -13.0%
O=S(=O)(Nc1cc(F)ccc1F)c1ccc2[nH]c3c(c2c1)CCCCC3 | / | -7.8% | / | 12.6µM*[quencher] | ?
COc1cc(/C=C(\C#N)c2nc3ccccc3[nH]2)cc(Br)c1OCc1ccccc1 | ? | ? | -4.8 | 12.6µM*[quencher] | ?
Cc1nn(-c2ccccc2)c(N)c1N=Nc1ccc(Cl)cc1 | -10.5% | 7.94µM* | 0.4 | ? | -6.2%
O=c1cc(-c2c(F)c(F)c(F)c(F)c2F)oc2ccccc12 | -0.7% | -21.2% | 3.2 | -13.7% | -4.9%
CCOc1ccc(NC(=O)C2CCCN(c3nn4cc(-c5ccc(OC)cc5)nc4s3)C2)cc1 (configuration not stated) | / | ? | / | ? | 11.4%
O=C(CCCCCNC(=O)c1ccccc1)N=Nc1c(O)[nH]c2c(Br)cc(Br)cc12 | 4.2% | 6.31µM* | 8.8 | ? | -0.7%
O=C1CC(c2ccc(O)cc2)Oc2cc(O)cc(O)c21 (configuration not stated) | -4.7% | -15.7% | 6.4 | -23.3% | 3.3%
Cc1cc(C)cc(NS(=O)(=O)c2ccc3[nH]cc(C(=O)N4CCCCCC4)c(=O)c3c2)c1 | / | 0.1% | / | -13.6% | -6.0%
COc1ccc(Nc2c3c(nc4ccc(NC(=O)c5cc(Cl)ccc5OC)cc24)CCCC3)cc1OC | / | 7.08µM* | / | ? | -5.6%
Cc1nc(NC(=O)c2ccco2)sc1-c1csc(Nc2ccc(Cl)cc2)n1 | -14.5% | 7.08µM* | 2.8 | ? | 9.7%
N#C/C(=C\c1ccc(N2CCOCC2)o1)C(=O)Nc1ccc(O)cc1 | -5.0% | 14.1µM* | -2.8 | -21.6% | -1.8%
Cc1ccc(-n2c3nc(=O)[nH]c(=O)c-3cc3cc([N+](=O)[O-])ccc32)cc1 | -15.1% | -0.3% | -33.9* | 1.8% | -2.0%
COc1ccc(C)cc1NC(=O)Nc1cccc(-c2noc(C)n2)c1 | / | ? | / | ? | -2.7%
S=c1nc[nH]c2nc[nH]c12 | 20µM* | -4.6% | -0.8 | -7.8% | -1.8%
CCC(=O)N1CCN(c2ccc(NC(=O)c3cc4ccccc4o3)cc2)CC1 | -5.2% | 2.82µM* | 1.6 | ? | 2.2%
Nc1cc(-c2ccc(OC(F)(F)F)cc2)nn1-c1ccc(Cl)c(Cl)c1 | -17.6% | 20µM* | -6.4 | 12.6µM*[quencher] | ?
